From PubChem BioAssay (NCATS)
Inconclusive results are not listed. Calls of active or inactive are those of the source. The call rests on the fitted dose curve; in most records, active means well fitted curve in the direction sought with a large enough effect; inconclusive means small, poorly fitted or top-dose-only effect, or another doubt; inactive means no such curve, though single readings can be large; an effect the other way counts as inactive or inconclusive. Where a SMILES comes first, the peptide text is derived from it.

What was measured:
[1] = target: Phospholipid hydroperoxide glutathione peroxidase GPX4 (Homo sapiens) (UniProt P36969); assay: Primary qHTS Assay for Inhibitors of Recombinant Selenoprotein Glutathione Peroxidase 4 (GPX4) (AID 1845192); further: nearly all actives have a fitted effect of over 65% in size; further: potency means the concentration at half of the fitted maximal effect; on activity change, negative = inhibition: series mostly up to about 50 µM; on the % scale 0 is the no-effect control and ±100 the full control effect
Chain of Phospholipid hydroperoxide glutathione peroxidase GPX4 (Homo sapiens) (P36969 whole entry, looked up): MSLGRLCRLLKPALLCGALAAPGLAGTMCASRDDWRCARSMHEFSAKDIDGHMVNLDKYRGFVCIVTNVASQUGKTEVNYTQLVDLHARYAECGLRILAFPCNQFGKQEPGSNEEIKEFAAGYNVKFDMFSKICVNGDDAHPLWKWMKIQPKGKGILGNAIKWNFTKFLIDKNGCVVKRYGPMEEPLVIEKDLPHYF
Method in brief: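 GR-coupled readout: 100 nM GR, 1 mM GSH, 0.5 mM NADPH; NADPH fluorescence (ex 340/em 450 nm) read at t=0 and after 15 min RT. GPX4 200 nM, preincubated 30 min with compound; substrate 0.5 mM CHP.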

[2] = target: Luciferin 4-monooxygenase (Photinus pyralis) (UniProt P08659); assay: Primary firefly luciferase (FLuc) qHTS assay for identification of artifact compounds. (AID 1845220); further: nearly all actives have a fitted effect of over 60% in size;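 on activity change, negative = inhibition: series mostly up to about 54 µM; plate controls were DMSO vehicle for no effect and no enzyme for full effect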
Method in brief: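 qHTS, 15 min compound preincubation with substrate (10 uM luciferin, 10 uM ATP) at RT, then 10 nM FLuc; 5 min; luminescence; % inhibition vs no-enzyme/DMSO controls, 4-parameter Hill fit.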

[3] = Primary fluorescence-based thiol-reactive (MSTI) qHTS assay for identification of artifact compounds. (AID 1845221); further: nearly all actives have a fitted effect of over 65% in size; further: potency means the concentration at half of the fitted maximal effect;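 on activity change, negative = thiol reactive: series mostly up to about 54 µM; thiol-reactive compounds lower the probe fluorescence signal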
Method in brief: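 Compounds were incubated 1 h at room temperature in the dark with the MSTI probe (4 uM) in PBS pH 7.4, 2% DMSO. Signals were normalized between Acetyl-MSTI and MSTI.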

[4] = test system: Nanoluciferase (engineered Oplophorus gracilirostris luciferase); assay: Primary Nanoluciferase (NLuc) qHTS assay for identification of artifact compounds. (AID 1845222);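 further: series mostly up to about 54 µM; 0% = DMSO and -100% = no enzyme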
Method in brief: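 Luminescence read-out of secreted NLuc in S16 cell conditioned medium (1:55); compounds tested with 15 min RT preincubation, then Nano-Glo substrate 1:100, 5 min. % inhibition vs no-enzyme and DMSO controls, 4-parameter Hill fit.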

[5] = Primary redox qHTS assay for identification of artifact compounds. (AID 1845223);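 further: 0% = DMSO and 100% = reference compound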
Method in brief: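 Amplex Red (25 uM) and HRP (250 mU/mL) in HBSS, with compounds for 15 min, then 250 uM DTT for 30 min, room temperature, dark. Fluorescence 525/598 nm read; normalized to DMSO and 10 uM DA3003; Hill fit.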

Cc1cn2c(N)c(Cl)cc(C(=O)NCC3CCN(CC(C)C)CC3)c2n1
inactive: Potency [2] | Potency [3] | Potency [4] | Potency [5]
active: Potency [1] 22.7 µM

COC(=O)C1=CO[C@@H](O[C@@H]2O[C@H](CO)[C@@H](O)[C@H](O)[C@H]2O)[C@@H]2[C@@H](C)[C@@H](O)C[C@H]12
inactive: Potency [1] | Potency [2] | Potency [3] | Potency [4] | Potency [5]

CC1=CCC2C(C)(CO)CCCC2(C)C1CC12OC1C(O)C(CO)=CC2O (stereo not given)
inactive: Potency [1] | Potency [2] | Potency [3] | Potency [4] | Potency [5]

CC(=O)[C@@H]1CC[C@]2(C(=O)O)CC[C@]3(C)C(CCC4[C@@]5(C)CC[C@H](O)C(C)(C)C5CC[C@]43C)C12 (stereo not given in full)
inactive: Potency [1] | Potency [2] | Potency [3] | Potency [4] | Potency [5]

N#CCc1ccc(O)cc1O[C@@H]1O[C@H](CO)[C@@H](O)[C@H](O)[C@H]1O
inactive: Potency [1] | Potency [2] | Potency [4] | Potency [5]
active: Potency [3] 13.1 µM

C=C1C(=O)O[C@H]2[C@H]1[C@@H](OC(=O)C(C)CO)C[C@@]1(C)[C@H](O)CCC(=O)[C@H]21 (stereo not given in full)
inactive: Potency [1] | Potency [2] | Potency [3] | Potency [4] | Potency [5]

Cc1cccc(-c2[nH]c(CNc3ccccc3F)nc2-c2ccc3ncnn3c2)n1
inactive: Potency [1] | Potency [2] | Potency [3] | Potency [4] | Potency [5]

COc1cc(C2Oc3c(OC)cc(/C=C/C(=O)OC[C@H]4O[C@@H](OC(C)(C)C(=O)O)[C@H](O)[C@@H](O)[C@@H]4O)cc3C2CO)ccc1O (stereo not given in full)
inactive: Potency [1] | Potency [2] | Potency [3] | Potency [4] | Potency [5]

CC(C)CC(=O)O[C@@H]1OC=C(CO[C@@H]2O[C@H](CO[C@@H]3O[C@H](CO)[C@@H](O)[C@H](O)[C@H]3O)[C@@H](O)[C@H](O)[C@H]2O)[C@H]2C[C@H](O)[C@@H](CO)[C@@H]12
inactive: Potency [1] | Potency [2] | Potency [3] | Potency [4] | Potency [5]

CCC/C=C/C(=O)O[C@H]1CC(C)(C)CC2[C@]13[C@H](O)O[C@@]21CCC2[C@@]4(C)CC[C@H](O[C@@H]5O[C@H](C(=O)O)[C@@H](O)[C@H](O[C@@H]6O[C@H](CO)[C@H](O)[C@H](O)[C@H]6O[C@@H]6O[C@@H](C)[C@H](O)[C@@H](O)[C@H]6O[C@@H]6OC[C@](O)(CO)[C@H]6O)[C@H]5O[C@@H]5O[C@H](CO)[C@H](O)[C@H](O)[C@H]5O)C(C)(C)C4CC[C@@]2(C)[C@]1(C)C[C@H]3OC(C)=O (stereo not given in full)
inactive: activity change, negative = inhibition [1] -8.75% [at 9.73 µM] | outcome [2] inactive [at 11.6 µM] | activity change, negative = thiol reactive [3] 179% [at 11.5 µM] | activity, negative = inhibition [4] 4.57% [at 11.6 µM] | redox activity (% of DA3003) [5] -2.32% [at 11.5 µM]

CC1CCC2(C)C(CC(O)C(O)C23CO3)C1(C)CCC1=CC(=O)OC1O (stereo not given)
inactive: Potency [1] | Potency [2] | Potency [3] | Potency [4] | Potency [5]

COc1ccc(C)c2sc(NC(=O)c3ccncc3)nc12
inactive: Potency [1] | Potency [2] | Potency [3] | Potency [4] | Potency [5]

CO/N=C(/C(=O)N[C@@H]1C(=O)N2C(C(=O)O)=C(CSC(=O)c3ccco3)CS[C@H]12)c1csc(N)n1
inactive: Potency [2] | Potency [3] | Potency [4] | Potency [5]
active: Potency [1] 7.08 µM

CC(=O)OC1C(O)CC(O[C@@H]2O[C@H](CO)[C@@H](O)[C@H](O)[C@H]2O)C2CCC3C(=O)OC(c4ccoc4)CC3(C)C21 (stereo not given in full)
inactive: Potency [1] | Potency [2] | Potency [3] | Potency [4] | Potency [5]

C=C1CC2[C@]3(C)C(=C(O)C(=O)[C@@]2(C)[C@]2(C(=O)OC)C(=O)C(C)OC(=O)[C@@]12C)C(C)(C)C(=O)CC3O (stereo not given in full)
inactive: Potency [1] | Potency [2] | Potency [3] | Potency [4] | Potency [5]

C[C@@]12C[C@]3(O)O[C@H](O1)[C@]1(COC(=O)c4ccccc4)[C@H]3C[C@@]12O[C@@H]1O[C@H](COC(=O)c2ccccc2)[C@@H](O)[C@H](O)[C@H]1O
inactive: Potency [1] | Potency [2] | Potency [3] | Potency [4] | Potency [5]

COc1cc([C@H]2OC[C@@H]3[C@@H](c4ccc(O[C@@H]5O[C@H](CO)[C@@H](O)[C@H](O)[C@H]5O)c(OC)c4)OC[C@]23O)ccc1O
inactive: Potency [1] | Potency [2] | Potency [3] | Potency [4] | Potency [5]

Cc1coc2c1CC1OC1(C)CCC1OC1(C)C2 (stereo not given)
inactive: Potency [1] | Potency [2] | Potency [3] | Potency [4] | Potency [5]

CCOC(=O)c1ccc(N(C)c2csc(-c3ccccc3)n2)cc1
inactive: Potency [1] | Potency [2] | Potency [3] | Potency [4] | Potency [5]

Nc1nc(CC(=O)Nc2ccc(CCNCC(O)c3ccccc3)cc2)cs1 (stereo not given)
inactive: Potency [1] | Potency [2] | Potency [3] | Potency [4] | Potency [5]

O=C(/C=C/c1ccc(O)cc1)OCC1=C[C@@H](O)[C@@H]2C=CO[C@@H](O[C@@H]3O[C@H](CO)[C@@H](O)[C@H](O)[C@H]3O)[C@H]12
inactive: Potency [1] | Potency [2] | Potency [4] | Potency [5]
active: Potency [3] 5.82 µM

CC1CCC2(C(=O)OC3OC(CO)C(O)C(O)C3O)CCC3(C(=O)O)C(=CCC4C5(C)CCC(OC6OC(C)C(O)C(O)C6O)C(C)(C)C5CCC43C)C2C1C (stereo not given)
inactive: Potency [1] | Potency [2] | Potency [3] | Potency [4] | Potency [5]

COc1cc(CC(COC2OC(CO)C(O)C(O)C2O)c2cc(/C=C/CO)cc(OC)c2O)ccc1O (stereo not given)
inactive: Potency [1] | Potency [2] | Potency [4] | Potency [5]
active: Potency [3] 9.22 µM

CC(CO[C@@H]1O[C@H](COC(=O)/C=C/c2ccc(O)c(O)c2)[C@@H](O)[C@H](O)[C@H]1O)C1(O)COC(=O)C1 (stereo not given in full)
active: Potency [3] 1.84 µM
inactive: Potency [1] | Potency [2] | Potency [4] | Potency [5]

C[C@@H](O)[C@H](N)C(=O)N1CCC[C@H]1C(=O)N1CCC[C@H]1C(=O)N[C@H](C(N)=O)[C@@H](C)O (H-TPPT-NH2)
inactive: activity change, negative = inhibition [1] 2.51% [at 9.73 µM] | activity change, negative = inhibition [2] 3.24% [at 11.6 µM] | activity change, negative = thiol reactive [3] -5.11% [at 11.5 µM] | activity, negative = inhibition [4] 4.97% [at 11.6 µM] | redox activity (% of DA3003) [5] 17.6% [at 11.5 µM]

COc1cccc2c1CCC[C@H]2CN(C)CCc1ccc2ccoc2c1
inactive: Potency [1] | Potency [2] | Potency [3] | Potency [4] | Potency [5]

COc1cc(CCc2ccccc2)c(C(=O)O)c2c1CC(C(C)(C)O)O2 (stereo not given)
inactive: Potency [1] | Potency [2] | Potency [3] | Potency [4] | Potency [5]

CC(C)(O)C1=CCC23COC(C2)C(O)(C(=O)O)CCC13 (stereo not given)
inactive: Potency [1] | Potency [2] | Potency [3] | Potency [4] | Potency [5]

COc1cc(/C=C/C(=O)OC2[C@H](O)CC(O)(C(=O)O)C[C@H]2O)ccc1O (stereo not given in full)
inactive: Potency [1] | Potency [2] | Potency [3] | Potency [4] | Potency [5]

Cc1onc(-c2ccccc2)c1C(=O)N[C@@H]1C(=O)N2[C@@H]1SC(C)(C)[C@@H]2C(=O)O
inactive: Potency [1] | Potency [2] | Potency [3] | Potency [4] | Potency [5]

O=C(CCCCc1ccc2ccccc2c1)C(F)(F)F
inactive: Potency [1] | Potency [2] | Potency [3] | Potency [4] | Potency [5]

COc1cc(C)c(C(=O)O[C@H]2[C@@H](O)[C@H](n3ccc(=O)[nH]c3=O)O[C@@H]2CO)c(OC)c1
inactive: Potency [1] | Potency [2] | Potency [3] | Potency [4] | Potency [5]

CCC[C@@H]1C[C@@H](C(=O)N[C@@H]([C@H]2O[C@H](SC)[C@H](O)[C@@H](O)[C@@H]2O)[C@@H](C)O)N(C)C1
inactive: Potency [1] | Potency [2] | Potency [3] | Potency [4] | Potency [5]

CCCCCCc1cccc(NC(=O)[C@H](N)CCP(=O)(O)O)c1
inactive: Potency [1] | activity change, negative = inhibition [2] 2.4% [at 11.6 µM] | activity change, negative = thiol reactive [3] 1.56% [at 11.5 µM] | activity, negative = inhibition [4] 4.9% [at 11.6 µM] | redox activity (% of DA3003) [5] -3.89% [at 11.5 µM]

CC1CC(O)CC(C)(C)C1(O)CCO (stereo not given)
inactive: Potency [1] | Potency [2] | Potency [3] | Potency [4] | Potency [5]

CC1=CC2(O)/C=C/C(C)(O)CC(O)/C=C/C(=O)OC23C(=O)NC(CC(C)C)C3C1C (stereo not given)
inactive: Potency [1] | Potency [2] | Potency [3] | Potency [4] | Potency [5]

C=C1C[C@@]23CC[C@@H]4[C@](C)(C(=O)O)CCC[C@@]4(C)C2=CC[C@H]1C3
inactive: Potency [1] | Potency [2] | Potency [3] | Potency [4] | Potency [5]

O=C(/C=C/c1ccccc1)OCC1=CC[C@@H]2C(C(=O)O)=CO[C@@H](O[C@@H]3O[C@H](CO)[C@@H](O)[C@H](O)[C@H]3O)[C@H]12
inactive: Potency [1] | Potency [2] | Potency [3] | Potency [4] | Potency [5]

COC(=O)C1=C[C@@H](O)[C@@H](O)[C@H](O[C@@H]2O[C@H](COC(=O)/C=C/c3ccccc3)[C@@H](O)[C@H](O)[C@H]2O)C1
inactive: Potency [1] | Potency [2] | Potency [3] | Potency [4] | Potency [5]

C[C@]12CCC(=O)C=C1[C@@H](O)C[C@@H]1[C@@H]2[C@@H](O)C[C@@]2(C)[C@H]1CC[C@]2(O)C(=O)CO
inactive: Potency [1] | Potency [2] | Potency [3] | Potency [4] | Potency [5]

CC(C)C(=O)O[C@@H]1[C@@H](O)[C@@H](O[C@H]2O[C@H](CO)[C@@H](O)[C@H](O)[C@H]2O)O[C@H](CO)[C@H]1O
inactive: Potency [1] | Potency [2] | Potency [3] | Potency [4] | Potency [5]

C/C=C(\C)C(=O)O[C@@H]1CC2[C@@H](CC=C3C[C@@H](O[C@H]4C[C@H](OC)[C@H](O[C@H]5C[C@H](OC)[C@H](O[C@H]6C[C@H](OC)[C@H](O[C@H]7C[C@@H](OC)[C@H](O[C@@H]8O[C@H](CO)[C@@H](O)[C@H](O)[C@H]8O)[C@@H](C)O7)[C@@H](C)O6)[C@@H](C)O5)[C@@H](C)O4)CC[C@@]32C)[C@@]2(O)CC[C@H](C(C)=O)[C@@]12C (stereo not given in full)
inactive: activity change, negative = inhibition [1] -7.77% [at 9.73 µM] | activity change, negative = inhibition [2] 2.2% [at 11.6 µM] | activity change, negative = thiol reactive [3] 10.3% [at 11.5 µM] | activity, negative = inhibition [4] 4.8% [at 11.6 µM] | redox activity (% of DA3003) [5] -9.41% [at 11.5 µM]
